GRIN3A LBD mod: modulates the human NR3A ligand-binding domain | NR3A LBD differential scanning fluorimetry, Tm shift; 0% = protein alone, 100% = glycine-bound protein | Tm shift relative to glycine control, % at 25 µM | hit rate 2.5% among 340,000;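 active = melting temperature shift of at least 10% of the positive control shift, at one fixed dose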
ADAM17 inh: ADAM17 inhibition, QFRET primary screen | P78536 | recombinant ADAM17, EDANS/DABCYL FRET peptide cleavage | inhibition, % at 6.95 µM | hit rate 0.83% among 370,000 | AID 720648;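 active = inhibition above the mean of compounds lying between control limits plus 3 SD, set per campaign, cut at about 8.5% in these data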;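 also: 0% = DMSO-only wells as the low control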
AHR act: activators of human aryl hydrocarbon receptor; AHR-responsive luciferase reporter cells, luminescence; P35869; hit rate 2.5% among 320,000; activation, % at 5 µM; in the data active = activation above about 47%;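 also: 0% = vehicle wells and 100% = reference agonist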
Target sequence (P35869 whole entry, looked up): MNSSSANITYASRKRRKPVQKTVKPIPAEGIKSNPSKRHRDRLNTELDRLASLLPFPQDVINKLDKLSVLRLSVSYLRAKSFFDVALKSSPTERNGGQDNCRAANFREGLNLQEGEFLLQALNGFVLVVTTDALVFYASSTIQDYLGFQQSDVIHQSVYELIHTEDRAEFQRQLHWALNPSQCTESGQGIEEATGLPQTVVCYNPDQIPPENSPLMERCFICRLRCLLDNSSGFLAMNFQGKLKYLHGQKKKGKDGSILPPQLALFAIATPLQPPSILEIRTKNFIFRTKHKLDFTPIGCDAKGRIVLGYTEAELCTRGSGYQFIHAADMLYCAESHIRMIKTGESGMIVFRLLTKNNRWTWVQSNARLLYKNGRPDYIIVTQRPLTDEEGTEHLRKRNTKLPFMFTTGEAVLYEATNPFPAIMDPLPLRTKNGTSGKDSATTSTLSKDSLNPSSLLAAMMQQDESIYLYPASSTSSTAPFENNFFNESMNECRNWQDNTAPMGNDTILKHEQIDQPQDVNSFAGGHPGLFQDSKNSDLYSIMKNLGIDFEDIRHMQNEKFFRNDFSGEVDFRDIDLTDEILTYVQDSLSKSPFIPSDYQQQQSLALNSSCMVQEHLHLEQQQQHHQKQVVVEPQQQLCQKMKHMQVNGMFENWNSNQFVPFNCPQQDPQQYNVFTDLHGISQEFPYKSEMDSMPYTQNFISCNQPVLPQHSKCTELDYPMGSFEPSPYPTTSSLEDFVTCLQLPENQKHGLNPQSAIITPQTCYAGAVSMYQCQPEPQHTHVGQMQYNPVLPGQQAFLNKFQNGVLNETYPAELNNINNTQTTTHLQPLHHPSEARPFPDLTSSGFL
rCAG RNA binder: r(CAG) repeat RNA binding; TO-PRO-1 dye displacement fluorescence; inhibition, % at 3 µM; hit rate 1.3% among 370,000;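 active = inhibition above the plate cutoff, the mean of all test compounds on that plate plus 3 SD, cut at about 35% in these data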;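 also: 0% = DMSO alone and 100% = 100 µM mitoxantrone as full dye displacement; higher means more dye released from RNA so lower well fluorescence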
ADAM10 inh: inhibitors of human ADAM10; AID 720582; recombinant ADAM10, EDANS/DABCYL FRET peptide cleavage, 3 h; hit rate 0.62% among 370,000; inhibition, % at 7 µM;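 active = inhibition above a per-campaign cutoff equal to the mean of compounds falling between control-based bounds plus 3 SD, cut at about 20% in these data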;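 also: 0% = DMSO wells while the 100% control is not disclosed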
proKLK7 act: proKLK7 (human) activation, primary screen | purified proKLK7, EDANS-DABCYL substrate fluorescence; 100% is mature enzyme control, 0% vehicle | activation, % at 7 µM | hit rate 0.9% among 370,000;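 active = activation above the mean of all tested compounds plus 3 SD, computed per campaign excluding outliers beyond control limits, cut at about 13% in these data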
Starred values were filed as active, the others as inactive; . = no result given. Shown are actives, neighbours in structure and some others; about 7% of the full set was active somewhere.

SMILES	GRIN3A LBD mod	ADAM17 inh	AHR act	rCAG RNA binder	ADAM10 inh	proKLK7 act
Cc1nc(N2CCCCC2C)c2nnn(Cc3ccccc3)c2n1 (configuration not stated)	.	3	.	-1	-2	1
COc1ccc2oc(C(=O)Nc3nc(C)cs3)c(C)c2c1	20*	-74	31	9	-215	-75
C[C@@H](NC(=O)c1[nH]cnc1C(=O)Nc1cccc(Cl)c1)c1ccccc1	26*	-1	21	6	-3	0
Clc1ccc(-c2nc(-c3ccccn3)no2)cc1Cl	0	2	72*	4	9	0
COc1ccccc1NCC(O)Cn1c2ccccc2c2ccccc21 (configuration not stated)	11*	8	47	3	8	-1
COc1cc2c(cc1NC(=O)CSc1ccccc1)oc1ccccc12	35*	1	41	11	-4	-3
O=C(CSCc1c(Cl)cccc1Cl)Nc1ccc2c(c1)OCO2	-10	1	47*	-2	5	0
COc1nccnc1NS(=O)(=O)c1ccc(NC(=S)NC(=O)c2ccc(F)c(F)c2)cc1	0	3	1	11	4	0
COc1cccc(NC(=O)NC2CCCCN(Cc3ccccc3C)C2=O)c1 (configuration not stated)	.	-2	.	1	2	0
CCOC(=O)Cc1c(C)nc2cc(-c3ccc(C)cc3)[nH]n2c1=O	0	-25	20	6	-59	-3
CCCCCCCC/C=C\CCCCCCCC(=O)NCCO	10*	-2	-1	2	-6	1
CCOc1ccc(OCc2ccc(C(=O)NN=Cc3ccc[nH]3)cc2)cc1	19*	-3	-9	3	-14	1
CC(=O)Nc1ccc2nc(NC(=O)COc3cccc(C)c3)sc2c1	11*	0	33	1	12	1
COc1ccc(NC(=O)C(OC(=O)c2cnc(C)cn2)c2ccccc2)cc1Cl (configuration not stated)	-3	0	7	7	1	0
CCN(CC)C(=O)[C@H]1C[C@H](CC(=O)NCCCn2ccnc2)C(=O)N2CCc3c([nH]c4cc(CCC(=O)N(C)C)ccc34)[C@]12C	0	-5	.	0	-17	1
O=C(/C=C/c1ccc(Br)o1)Nc1nnc(C2CC2)s1	.	.	66*	.	.	.
c1cncc(-c2csc(-c3cccnc3)n2)c1	-2	-4	-3	13	-4	2
CCOc1ccccc1NC(=O)Nc1cccc(S(N)(=O)=O)c1	1	-3	48*	2	-7	0
C[C@H]1COc2cccc(F)c2S(=O)(=O)N1C	.	-6	.	2	-3	-1
O=C(CN1CCN(Cc2ccccc2Cl)CC1)N/N=C\c1ccccc1F	.	-3	.	0	-5	0
O=C(O)CC1S/C(=N/N=C/C=C/c2ccccc2)NC1=O (configuration not stated)	0	5	-1	4	7	0
COc1ccc(/C=N/c2oc(-c3ccccc3)cc2C#N)cc1OC	37*	-27	3	-2	-63	0
CC1CCCCN1Cc1c(O)ccc2c(=O)c(-c3nc4ccccc4s3)coc12 (configuration not stated)	-3	-7	9	15	-6	0
Cc1nc(-c2cccs2)sc1C(=O)O	0	-39	1	2	-118	1
Cc1noc(C(=O)N2CCN(c3ccc(F)cc3)CC2)c1Cl	-2	-1	48*	-1	-8	0
SMILES	GRIN3A LBD mod	ADAM17 inh	AHR act	rCAG RNA binder	ADAM10 inh	proKLK7 act
COC(=O)C(=O)C/C(=N/Nc1ncnc2ccccc12)c1ccc(Cl)cc1	-6	-12	58*	32	-30	0
COc1cc(OC)c(C#N)c(S(=O)(=O)Cc2ccccc2)c1	12*	-4	-2	12	-6	-1
Cc1ccc(Nc2nc(C(=O)NCc3ccco3)cs2)cc1	-1	1	52*	3	2	0
CCc1ccc(NC(=O)Cn2c(SC)nc3ccccc32)cc1	0	0	78*	3	3	0
Clc1cccc(-c2nc(NCc3cccnc3)c3ccccc3n2)c1	22*	0	8	11	16	1
COc1cccc(-c2c(C(=O)N/N=C(\C)c3ccc(Cl)s3)nnn2-c2nonc2N)c1	11*	0	18	4	-2	1
